# Data as given in PubChem BioAssay (NCI).
# About 83,000 compounds went through this panel and 20% of them were active in at least one assay; those are over-represented in the sample as a whole.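 Cells were grown in 96-well plates and exposed to the test compound at a single concentration for 48 hours; results are reported as percent growth, with values below 10 considered active.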 Unmarked numbers belong to inactive results. Calls of active or inactive are those of the source.
# Tested on: MDA-MB-468 breast
# Assay: NCI-60 one-dose screen, 48 h (100 = growth as untreated, 0 = no growth, -100 = all killed)
# Details: 10 µM unless noted
row,Structure (SMILES),growth
1,CCO/C=N/C1=C(C#N)C(c2ccc(OC)cc2)c2sc3c(F)cccc3c2O1 (centres undefined),17.7%
2,O=C(Nc1ccc(Cl)cc1)Nc1ccc(Cl)c(C(F)(F)F)c1,10.3%
3,CCOC(=O)N1CCc2c(sc3c2C(=O)N[C@H](c2ccc(OC)cc2)N3)C1,101%
4,CCN(CC)CCOc1ccc(-c2c(-c3ccccc3)c(=O)oc3ccccc23)cc1,72.9%
5,COc1ccc(/C=C/c2nc3ccccc3nc2/C=C/c2ccc(OC)cc2)cc1,88.1%
6,CC(=O)N1N=C(c2cccc(Nc3ccncc3)c2)CC1c1ccc2c(c1)OCO2 (centres undefined),85.5%
7,CN1CCN(CCOc2ccc(-c3cnc4c(-c5ccc(C(F)(F)F)cc5)cnn4c3)cc2)CC1,42.1%
8,CCN(CC)c1ccc2nc3ccc(=[N+](CC)CC)cc-3oc2c1,-46.6% (active)
9,CCCSc1nc(Nc2ccc(/C(C)=N\NC(N)=S)cc2)c(C#N)c(-c2ccccc2)n1,66.5%
10,Cc1ccc(C(=O)Nc2cccc(C(F)(F)F)c2)cc1Nc1nc(-c2cnccn2)nc2c1cnn2C,104%
11,COc1cc(CCc2cc(NC(=O)c3ccc(N4C[C@@H](C)N[C@@H](C)C4)cc3)n[nH]2)cc(OC)c1,71.3%
12,COc1cc2nc(-c3ccc(C(F)(F)F)cc3)cc(OCCCN3CCCCC3)c2cc1OC,52.5%
13,Cc1cc(NCCCNc2ccnc3cc(Cl)ccc23)nc(N2CCN(C)CC2)n1,65.4%
14,COC(=O)c1c2c(c(C)[n+]([O-])c1C)C(=O)C(NCc1ccccc1)=CC2=O,-31.8% (active)
